ALR H2O2 inh – human ALR oxidase inhibition via reduced H2O2; P55789; purified ALR, DTT oxidation, H2O2 HRP-luminol luminescence; inhibition, % (test concentration not listed); hit rate 3.8% among 290,000; AID 485317;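 active = mean replicate inhibition above about 79%, with every replicate also reaching it, limit read from the data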
Target sequence (P55789 whole entry, looked up): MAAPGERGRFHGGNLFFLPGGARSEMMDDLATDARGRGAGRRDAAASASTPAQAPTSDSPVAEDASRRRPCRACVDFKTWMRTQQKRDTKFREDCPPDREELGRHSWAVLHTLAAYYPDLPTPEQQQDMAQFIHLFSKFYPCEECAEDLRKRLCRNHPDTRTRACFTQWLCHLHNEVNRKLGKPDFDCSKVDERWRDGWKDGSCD
CFTR F508del cor – CFTR F508del correction in bronchial cells. CFBE cells, YFP halide quenching; stimulated with forskolin plus potentiator P3; % fluorescence drop versus neutral controls. activity (quench increase), % at 7.58 µM. hit rate 0.36% among 350,000. AID 720511;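 active = mean added fluorescence quench of at least 8% versus neutral control, with both replicates also reaching 8%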;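 also: cells transiently co-express mutant CFTR-F508del with the halide-sensitive YFP; corrector assay measuring rescue of mutant channel to the surface after 24 h compound exposure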
Casp6 inh – blocks human caspase-6 cleavage activity | P55212 | purified caspase-6, Z-VEID-R110 cleavage fluorescence | AID 686996 | hit rate 0.53% among 350,000 | inhibition, % at 12.5 µM;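 active = mean inhibition across replicates at least about 35%, with every replicate also reaching that limit, limit read from the data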;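 also: 0% = median of neutral control wells and 100% = no fluorescence left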
Target sequence (P55212 24-179 limits assumed): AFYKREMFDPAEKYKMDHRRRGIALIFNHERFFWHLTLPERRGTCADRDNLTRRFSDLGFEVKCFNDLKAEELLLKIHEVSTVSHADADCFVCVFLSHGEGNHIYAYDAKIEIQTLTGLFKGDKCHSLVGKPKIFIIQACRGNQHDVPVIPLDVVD
Target sequence (P55212 194-293 limits assumed): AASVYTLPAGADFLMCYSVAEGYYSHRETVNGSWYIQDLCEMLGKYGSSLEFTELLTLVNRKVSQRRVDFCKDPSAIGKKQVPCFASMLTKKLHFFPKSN
PglD DTNB – blocks C. jejuni PglD acetyltransferase activity; hit rate 0.098% among 360,000; purified PglD enzyme, DTNB colorimetric CoA detection; inhibition, % at 12.5 µM; in the data active = inhibition above about 16%, passing the limit was not always enough
NSD2 inh – NSD2 (human) methyltransferase inhibition. hit rate 0.54% among 310,000. NSD2 peptide methylation, AlphaScreen, 120 min. inhibition, % at 12.5 µM. O96028; in the data active = inhibition above about 50%
Env fusion inh – blocks HIV Env-driven cell-cell fusion. HeLa-JRFL Env/CEM21 cell fusion, luciferase. inhibition, % at 12.3 µM. hit rate 1.1% among 360,000;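 active = mean replicate inhibition score of at least 50 and every replicate individually at or above 50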;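 also: 0% = plate neutral controls and 100% = maraviroc near 300 nM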
Numbers without * were called inactive; i = inactive; · = not tested or not shown; ! = a repeat was not active; [ ] = dose if it differs, or a comment. Sampled rows, rich in hits. Any-hit rate of the full collection: about 4.1%.

SMILES	ALR H2O2 inh	CFTR F508del cor	Casp6 inh	PglD DTNB	NSD2 inh	Env fusion inh
O=C(NNc1nc2c(F)cc(F)cc2s1)C1COc2ccccc2O1 (stereo unspecified)	·	-2.2	2.0	·	-0.2	-4.4
COc1ccc2c3c([nH]c2c1)[C@H](CO)N(C(=O)c1ccc(F)cc1)CC31CN(Cc2cccnc2)C1	·	-2.1	-3.0	·	·	·
COc1ccc(CN(C)C[C@H]2OCCCC[C@@H](C)Oc3ccc(NC(=O)NC(C)C)cc3C(=O)N([C@@H](C)CO)C[C@H]2C)cc1	·	1.7	·	·	·	-5.6[16.7 µM]
CN(Cc1ccco1)c1ncnc2ccc(-c3ccc4c(c3)OCO4)cc12	-0.8	-4.4	3.4	0.4	·	·
C=CCN1C(=O)/C(=c2\sc3nc(=O)c(Cc4ccccc4Cl)nn3c2=O)c2ccccc21	95.6*	-1.7	9.3	-1.9	1.7	7.2
COc1ccccc1/C=C/C=N/NC(=O)c1cc(-c2ccco2)[nH]n1	98.3*	-0.6	6.0	5.8	4.0	13.0
CCOc1ccc(CCN2C(=S)N([C@@H](Cc3ccccc3)CN3CCC[C@@H]3CN3C(=S)NC[C@@H]3Cc3ccc(O)cc3)C[C@@H]2CC(C)C)cc1	·	-4.3	6.9	2.4	·	63.9*
COc1ccc2c3c([nH]c2c1)[C@H](CO)N(Cc1ccccc1)CC31CCN(C(=O)Cc2ccccc2)CC1	·	-0.8	·	·	·	·
Cc1ccc(S(=O)(=O)N(C)C[C@H]2OCc3ccccc3-c3c(n(C)c4ccccc34)C(=O)N([C@@H](C)CO)C[C@@H]2C)cc1	·	-10.9	0.0	-5.4	·	·
CCC(=O)Nc1c(C#N)c2nc3ccccc3nc2n1-c1ccc(C)cc1	·	-0.6	53.5*	·	42.9	17.1
CO[C@H](CN(C)S(=O)(=O)c1ccc(Cl)cc1)[C@H](C)CN([C@H](C)CO)S(=O)(=O)c1cccc(Cl)c1	·	4.0	2.0	3.0	·	56.0*[16.7 µM]
CO[C@@H]1CN(C)C(=O)c2ccc(NS(=O)(=O)c3ccc(C)cc3)cc2OC[C@@H](C)N(C(=O)NC(C)C)C[C@H]1C	·	-1.5	·	·	·	·
O=C(O)CSc1c(-c2ccccc2)[nH]c2ccccc12	97.5*	·	·	·	-1.6	-3.7
COc1ccccc1CNC(=O)CS(=O)Cc1nc(-c2ccccc2C)oc1C (stereo unspecified)	99.2*	5.0	1.1	2.9	·	-21.5
Cc1ccc(C(=O)N2CCN(C(=O)C3CCCO3)CC2)cc1 (stereo unspecified)	0.1	-1.1	1.1	3.0	-1.7	·
CCC(=NCc1ccco1)c1c(C(F)(F)F)[nH]n(-c2nc3ccccc3s2)c1=O	86.0*	·	·	-1.7	-0.1	-5.3
CCNC(=O)C[C@H]1CC[C@@H]2[C@@H](COc3ccc(NC(=O)Nc4ccc(Cl)cc4)cc3C(=O)N2C)O1	·	-0.9	-1.0	0.8	·	21.2[16.7 µM]
CCOC(=O)c1c(C)oc2c1c1c(c3ccccc32)OCN(CCCC(=O)O)C1	91.1*	-2.7	6.1	1.6	·	i
CCCc1cn(CC[C@H]2CC[C@@H](NS(=O)(=O)c3ccc(-c4ccccc4)cc3)[C@@H](CO)O2)nn1	·	-1.2	-3.2	-2.4	·	25.6[16.7 µM]
CCOc1ccc(C(Nc2ccc(C)cc2)P2(=O)OCCC(C)O2)cc1 (stereo unspecified)	98.5*	·	·	1.0	6.4	·
Cc1ccc(NS(=O)(=O)c2ccc(-c3cnc(C4CC4)o3)cc2)cc1	-3.2	6.5	6.0	0.1	1.5	-63.3
O=C(C1=C(O)C(=O)N(c2ccccc2)C1c1ccc([N+](=O)[O-])cc1)c1cccs1 (stereo unspecified)	89.3*	-0.3	0.0	-3.6	4.8	0.3
COc1ccc(-n2cc(-c3ccccc3)[nH]c2=S)cc1	85.1*	·	·	·	0.4	-6.5
C[C@H]1CN([C@@H](C)CO)C(=O)c2cc(NC(=O)C3CC3)ccc2O[C@@H]1CN(C)S(=O)(=O)c1cccs1	·	0.6	2.2	-0.3	·	-1.4[16.7 µM]
COc1ccc(C2=NN(Cc3ccccc3)C3C(=O)NC(=O)C23)cc1 (stereo unspecified)	12.5	-2.5	6.3	0.0	-2.6	15.9
SMILES	ALR H2O2 inh	CFTR F508del cor	Casp6 inh	PglD DTNB	NSD2 inh	Env fusion inh
COC(=O)C1=C(C(=O)OC)[C@]2([C@@H]3CC=CCN[C@@H](Cc4ccccc4)C(=O)N3Cc3ccccc3)C=C[C@H]1O2	·	1.5	0.0	-4.8	·	73.3*
O=[N+]([O-])c1ccc(S(=O)(=O)c2ccccc2)nc1	98.0*	-1.5	7.1	-2.4	·	-197.8
CN(/N=C/c1ccc2c(c1)OCO2)c1ccccc1	85.1*	·	·	0.4	0.6	-64.8
Cc1[nH]c2ccccc2c1SCC(=O)N1CCCc2ccccc21	74.2	-0.5	-1.7	5.5	·	69.0*
COc1ccccc1C#Cc1ccc2c(c1)O[C@H](CN(C)Cc1ccncc1)[C@@H](C)CN([C@@H](C)CO)S2(=O)=O	·	2.8	1.2	-5.1	·	47.7*[16.7 µM]
CC(C)=CC(=O)OCC(=O)Nc1nc(C)c(Cl)cc1Cl	-23.1	·	·	·	·	-46.0
COC(=O)c1ccc(CSc2nc3ccccc3s2)o1	1.9	0.9	-0.2	-5.1	-2.6	·
COc1cc(NS(=O)(=O)c2ccc(NC(=O)COc3ccccc3Cl)cc2)nc(OC)n1	93.1*	·	·	·	1.1	-18.5
O=C1CCC(C(=O)Nc2ccccc2N2CCCC2)=NN1	84.7*	-0.8	-6.0	·	2.6	13.1
O=C(Nc1ccc(NC(=O)C2CC2)cc1)c1cccs1	-15.3	-2.5	59.2*	-2.8	-2.5	-12.9
O=C1OCCC1Sc1nc2cc(Cl)ccc2s1 (stereo unspecified)	-2.7	·	·	1.5	-7.6	-32.0
C[C@H](CO)N1C[C@H](C)[C@H](CN(C)S(=O)(=O)c2ccc(Cl)cc2)OCCCC[C@H](C)Oc2ccc(NC(=O)CCC(F)(F)F)cc2C1=O	·	1.1	0.4	-1.2	·	-18.1[16.7 µM]
COCC(=O)Nc1ccc2c(c1)OC[C@H](C)N(C(=O)C1CCCC1)C[C@@H](C)[C@H](OC)CN(C)C2=O	·	-1.1	·	-1.3	·	5.5[16.7 µM]
O=C(c1ccc2c(c1)OCO2)N1CC2(C1)[C@H](c1ccccc1)[C@@H](CO)N2C(=O)C1CCC1	·	-2.4	0.4	·	·	·
C[C@H]1CN([C@@H](C)CO)C(=O)c2c(c3ccccc3n2C)-c2ccccc2CO[C@@H]1CN(C)Cc1ccc(-c2ccccc2)cc1	·	1.4	1.9	·	·	·
C=C(C)C(=O)Nc1cccc(C2=NOC3(C2)C[C@H](C(N)=O)N(C(=O)COc2ccc(Cl)cc2)C3)c1 (stereo partly specified)	·	-1.9	51.5*	1.8	·	1.6
COCC(=O)N(C[C@@H]1N[C@H](CO)[C@H]1c1ccc(C2=CCCC2)cc1)C(C)C	·	2.5	·	-3.5	·	·
COC(=O)C[C@H]1CC[C@@H]2[C@H](COc3ccc(NC(=O)c4ccc(C(F)(F)F)cc4)cc3C(=O)N2C)O1	·	1.6	4.0	-0.2	·	·

Screens from PubChem.
